Assay outcomes: PubChem, National Center for Advancing Translational Sciences (NCATS)
GPT2 inhibitor: blocks human glutamate pyruvate transaminase 2; AID 1671188; Q8TD30; Recombinant GPT2, coupled pyruvate oxidase/HRP Amplex Red fluorescence; Potency, µM (doses to about 57.7 µM), hits mostly inhibitors; 100,000 compounds, 0.25% hits; further: nearly all actives have a fitted effect of over 60% in size
Target sequence (Q8TD30 whole entry, looked up): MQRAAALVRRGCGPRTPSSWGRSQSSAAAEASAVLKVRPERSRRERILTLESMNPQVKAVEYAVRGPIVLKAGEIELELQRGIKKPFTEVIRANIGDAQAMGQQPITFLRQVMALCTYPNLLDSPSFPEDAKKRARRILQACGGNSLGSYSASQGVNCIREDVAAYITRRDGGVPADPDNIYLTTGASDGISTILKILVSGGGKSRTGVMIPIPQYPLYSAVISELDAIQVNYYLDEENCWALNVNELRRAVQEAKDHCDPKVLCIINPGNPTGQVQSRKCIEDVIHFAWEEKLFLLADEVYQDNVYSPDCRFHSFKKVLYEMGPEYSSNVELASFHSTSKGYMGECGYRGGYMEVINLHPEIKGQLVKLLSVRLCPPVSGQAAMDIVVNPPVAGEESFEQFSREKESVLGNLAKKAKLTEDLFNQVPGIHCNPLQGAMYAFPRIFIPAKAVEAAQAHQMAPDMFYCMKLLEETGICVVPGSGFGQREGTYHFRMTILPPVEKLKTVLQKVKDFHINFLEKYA
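Fluorescence of coupled pyruvate oxidase/HRP/Amplex Red system (50uM Amplex, 30 min, dark) reports pyruvate formed by GPT2. Enzyme reaction: 10ng/uL GPT2, 2mM L-alanine, 250uM a-KG, 30 min room temperature, pH 7.5; 50uM AOA control.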
3T3 cytotox: kills NIH 3T3 cells | Potency, µM (series often up to 96.7 µM), actives largely listed as inhibitors | NIH 3T3 viability, CellTiter-Glo ATP luminescence, 48-72 h | 94,000 compounds, 4.3% hits; further: nearly all actives have a fitted effect of over 55% in size
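NIH 3T3 cells at 400 cells/well received 23 nL of compound by pintool and were incubated 48 or 72 h at 37 °C. Viability was read as ATP-coupled CellTiter-Glo luminescence.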
hNpr1 antagonist: antagonists of human natriuretic peptide receptor Npr1 | P16066 | HEK293 hNpr1 GloSensor cGMP, ANP-stimulated luminescence | Potency, µM (highest dose often 46.3 µM), usual class: inhibitors | 76,000 compounds, 1.6% hits | AID 1347048; calls by dose curve; further: nearly all actives have a fitted effect of over 60% in size
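Compound pre-incubated 30 min at room temperature on GloSensor-loaded HEK293 cells stably carrying hNpr1 and the pGS-40F cGMP biosensor. Stimulation uses hNppA at 0.1 nM final; luminescence is taken at baseline and 20 min post-agonist.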
FLuc inh-1: inhibitors of firefly (Photinus pyralis) luciferase; P08659; purified P. pyralis luciferase, luminescence, biochemical; Potency, µM (doses to about 115 µM), actives largely listed as inhibitors; 76,000 compounds, 2.5% hits; further: nearly all actives have a fitted effect of over 65% in size
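Purified 10nM P. pyralis luciferase with 10uM D-luciferin and 10uM ATP in 50mM Tris acetate pH 7.5, 10mM Mg acetate, 0.01% Tween-20, 0.05% BSA. qHTS titration; luminescence read by CCD imager.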
HEK cytotox: HEK 293 cell cytotoxicity | HEK 293 viability, ATP luminescence (CellTiter-Glo), 48-72 h | Potency, µM (top dose mostly 115 µM), hits mostly inhibitors | 94,000 compounds, 6.6% hits | AID 1345083; further: nearly all actives have a fitted effect of over 60% in size
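250 HEK 293 cells/well; compound by pintool; incubated 48 or 72 hr at 37 degree Celsius; CellTiter-Glo added, 10 min RT, luminescence imaged.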
FLuc SDR -ATP: firefly luciferase binding stabilization, ATP absent. shares compounds with FLuc inh-1. Purified FLuc-C-HiBiT, Nano-Glo HiBiT luminescence, no ATP. Potency, µM (highest dose often 32.7 µM), actives largely listed as activators. 1,300 compounds, 7.8% hits; further: nearly all actives have a fitted effect of over 55% in size
FLuc SDR ATP: binders stabilizing firefly luciferase, plus ATP; shares compounds with FLuc inh-1; purified FLuc-C-HiBiT + ATP, HiBiT complementation luminescence; Potency, µM (series often up to 32.7 µM), actives largely listed as activators; 1,300 compounds, 8.7% hits;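 further: signal reports ligand binding via conformational change of the enzyme rather than luciferase catalysis; nearly all actives have a fitted effect of over 55% in size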
FLuc inh-2: firefly luciferase enzyme inhibition. shares compounds with FLuc inh-1. purified FLuc-C-HiBiT enzyme, luciferin luminescence. AID 1963320. Potency, µM (top dose mostly 32.7 µM), actives largely listed as inhibitors. 1,300 compounds, 42% hits; further: nearly all actives have a fitted effect of over 70% in size
Hits are given with their value; – = inactive; ? = inconclusive; · = no result shown. Sampled rows, rich in hits. Any-hit rate of the full collection: about 10%. Unless noted, the call rests on the fitted dose curve; in most records, active means well fitted curve in the direction sought with a large enough effect; inconclusive means small, poorly fitted or top-dose-only effect, or another doubt; inactive means no such curve, though single readings can be large; an effect the other way counts as inactive or inconclusive.

SMILES | GPT2 inhibitor | 3T3 cytotox | hNpr1 antagonist | FLuc inh-1 | HEK cytotox | others
c1ccc(-c2nnc([C@H]3CCN(C4CCC4)C3)o2)cc1 | – | – | – | 25µM | ?
COc1ccc(-c2nccn3cc(C(=O)NCCc4cccnc4)nc23)cc1 | – | – | – | – | –
COc1ccc(CNC(=O)Nc2cccc(-c3ccc(N4CCCCC4)nn3)c2)cc1 | – | ? | 8.9µM | 0.25µM | ? | FLuc SDR -ATP=2µM;FLuc SDR ATP=?;FLuc inh-2=0.5µM
CN(Cc1ccc(-c2ccccc2)cc1)Cc1cccnc1 | – | ? | 8.9µM | 50µM | ?
O=C(c1nc2c(o1)CCN(Cc1cc(F)ccc1F)CC2)N1CCOCC1 | – | – | – | – | ?
COc1ccccc1C(=O)N1CCC(Cc2nc(C(C)C)no2)CC1 | – | – | – | – | ?
CCOc1ccccc1C1NC(=O)N(CC(=O)NCc2ccccc2Cl)C2=C1C(=O)OC2 (stereo not given) | – | ? | – | – | ?
C[S+](=O)([O-])CCn1ncc2cc(OCc3cccc(-c4ccccc4O)c3)ccc21 | – | ? | 32µM | 4µM | 35µM | FLuc SDR -ATP=–;FLuc SDR ATP=–;FLuc inh-2=14µM
Cc1ccc(CSc2nc3cccnc3n2Cc2ccc(C(=O)NCc3ccco3)cc2)cc1 | · | · | · | · | · | FLuc SDR -ATP=3.94µM;FLuc SDR ATP=?;FLuc inh-2=0.624µM
COc1ccc(CCC(=O)N2CC[C@@H](n3c(=O)n(C)c4cccnc43)C2)cc1 | – | – | · | · | –
Fc1cc(Nc2cnc3ccc(-c4ccccc4)nn23)cc(N2CCOCC2)c1 | – | 32µM | – | 13µM | 45µM | FLuc SDR -ATP=–;FLuc SDR ATP=–;FLuc inh-2=?
O=C(Nc1cnc(-c2ccccc2)nc1)C1CCCCC1 | – | – | ? | 1µM | – | FLuc SDR -ATP=?;FLuc SDR ATP=?;FLuc inh-2=1.97µM
CC(=O)N1CCC(N2CCC(Cc3ccc(CCC(=O)N(C)C)cc3)CC2)CC1 | – | – | · | · | –
COc1ccc(CN2CCNc3cnc(OCc4cccnc4)cc3C2)cn1 | – | – | ? | – | ?
CCc1ccc2oc(-c3cccc(NC(=O)c4cc5ccccc5o4)c3)nc2c1 | · | · | · | · | · | FLuc SDR -ATP=–;FLuc SDR ATP=–;FLuc inh-2=?
Cc1ccc2nc(-c3ccc(NC(=O)COc4ccc(Br)cc4Br)cc3)sc2c1 | · | · | · | · | · | FLuc SDR -ATP=?;FLuc SDR ATP=?;FLuc inh-2=3.5µM
COc1nc2nc(CC3CC3)n(C)c2cc1-c1ccc(O)c(F)c1 | – | ? | – | – | ?
CN(c1ccccc1)c1ccc2ncn(C3CC3)c(=O)c2n1 | – | ? | 15.8µM | 1.26µM | ? | FLuc SDR -ATP=18µM;FLuc SDR ATP=7.15µM;FLuc inh-2=5.68µM
Cc1noc(C)c1[S+](=O)([O-])N1CCN(C(=O)c2nc3cccnc3n(CCc3ccccc3)c2=O)CC1 | – | – | · | · | –
Cc1ccc(NC(=O)/C=C/c2ccccc2Cl)cc1Cl | · | · | · | · | · | FLuc SDR -ATP=–;FLuc SDR ATP=–;FLuc inh-2=?
COc1ccc2nc(-c3cc(OC)c(OC)c(OC)c3)cc(C(=O)NCC(=O)Nc3ccc(C(C)=O)cc3)c2c1 | – | · | · | · | ·
Cc1ccc(-c2cccc(CN3CCCC(N[S+](=O)([O-])c4ccccc4)C3)c2)cc1Cl (stereo not given) | – | – | · | · | –
CCc1nc2c(c(-c3ccc(Cl)cc3)n1)CN(C(=O)c1ccccc1C)CC2 | – | ? | – | – | ?
CCn1cnnc1CC1CCCN(C(=O)COc2ccc(C)cc2)C1 (stereo not given) | – | – | – | – | –
O=C(NC1CCCC1)N1CCN(C(=O)c2nc3cccnc3n(C3CC3)c2=O)CC1 | – | ? | · | · | –
SMILES | GPT2 inhibitor | 3T3 cytotox | hNpr1 antagonist | FLuc inh-1 | HEK cytotox | others
COc1ccc(C(=O)N2C[C@@H]3C[C@H](C2)c2c(NC(=O)Nc4ccccc4)ccc(=O)n2C3)cc1 | – | – | – | – | 10µM
C/C=C(\C)C(=O)O[C@H]1[C@H](O)[C@]2(COC(C)=O)[C@H](O)C[C@]3(C)C(=CCC4[C@@]5(C)CC[C@H](O[C@@H]6O[C@H](C(=O)O)[C@@H](O[C@@H]7O[C@H](CO)[C@@H](O)[C@H](O)[C@H]7O)[C@H](O)[C@H]6O[C@@H]6O[C@H](CO)[C@@H](O)[C@H](O)[C@H]6O)[C@](C)(CO)C5CC[C@]43C)[C@@H]2CC1(C)C (stereo not given in full) | – | · | · | · | ·
CN1CCN(c2ccc3ncc(Nc4ccc(F)cc4)n3n2)CC1 | ? | 100µM | – | – | 112µM
CC1CCCCN1c1ncnc2c1cnn2-c1ccccc1 (stereo not given) | · | · | · | · | · | FLuc SDR -ATP=11µM;FLuc SDR ATP=?;FLuc inh-2=1.1µM
COc1ccc(CNC(=O)CNC(=O)c2cccc(-c3ccc(SC)cc3)c2)cc1OC | – | ? | · | · | 32µM
CC(=O)c1ccc(NC(=O)N2C[C@@H]3C[C@H](C2)c2ccc(NC(=O)Nc4cccc(C#N)c4)c(=O)n2C3)cc1 | – | – | – | ? | –
COc1ccc(-c2cc3c(cn2)CN(C(C)=O)CCN3)cc1 | · | · | · | · | · | FLuc SDR -ATP=–;FLuc SDR ATP=–;FLuc inh-2=13µM
CN(C)c1ccc(CCc2nc(C3CCOC3)no2)cc1 (stereo not given) | – | – | – | – | –
COCCNC(=O)[C@@H](C)C1CC[C@@]2(C)Cc3sc(CSc4ccccc4)nc3[C@@H](C)[C@@H]2[C@H]1O (stereo not given in full) | – | ? | 11µM | 7.1µM | ? | FLuc SDR -ATP=–;FLuc SDR ATP=?;FLuc inh-2=?
COc1ccc(CNC(=O)c2c[nH]c3ncccc23)cc1OC | – | – | – | – | –
Cc1ccc(-c2ccccc2CN2CCC(C(=O)NCC3CC3)CC2)cc1Cl | · | ? | · | · | 35µM
O=C(C[C@@H]1CCNC[C@@H]1Cc1cc(-c2ccccc2)on1)NCc1ccccc1 | ? | 100µM | – | – | ?
O=C(Nc1ncc(-c2ccccc2)c2c1OCC2)c1ccccc1 | – | ? | – | 5.6µM | ? | FLuc SDR -ATP=–;FLuc SDR ATP=–;FLuc inh-2=?
Cc1cc(Cl)ccc1-n1nc(C)c([C@@H]2C=C[C@@H](NC(=O)c3ccc(N(C)C)cc3)C2)c1C | – | ? | ? | 18µM | ?
CC(C)Oc1cccc(-c2cccc(COc3cnc4c(ccn4CC(=O)O)c3)c2)c1 | – | – | – | 11.2µM | ? | FLuc SDR -ATP=–;FLuc SDR ATP=–;FLuc inh-2=18µM
O=C(NC1C[C@H]2CC[C@@H](C1)N2C(=O)c1ccc(OC(F)(F)F)cc1)c1ccncc1 (stereo not given in full) | – | – | – | – | ?
Cc1cc(-c2cccc(COc3ccc4c(cnn4CC[S+](C)(=O)[O-])c3)c2)ccn1 | – | 25µM | 10µM | 13µM | 25µM | FLuc SDR -ATP=–;FLuc SDR ATP=–;FLuc inh-2=?
CC(=O)NC1(C)CN(Cc2ccc(-c3ccc(Oc4ccccc4)cc3)s2)C1 | – | 28µM | 16µM | 13µM | 28µM | FLuc SDR -ATP=–;FLuc SDR ATP=–;FLuc inh-2=?
CNC(=O)c1cccc(-c2cnc(NC(=O)Cc3ccccc3)c3c2CCO3)c1 | – | ? | 8.9µM | 0.45µM | ? | FLuc SDR -ATP=11µM;FLuc SDR ATP=?;FLuc inh-2=3.2µM
